First the molecules themselves.
B1: Caulobacter ParB omega fusion; a variant is named by its letters at X, in order, B8GW30 (parent)
chain: MESVVVGEPGMSEGRRGLGRGLSALLGEVDAAPAQAPGEQLGGSREAPIEILQRNPDQPRRTFREEDLEDLSNSIREKGVLQPILVRPSPDTAGEYQIVAGERAWRAAQRAGLKTVPIMVRELDDLAVLEIGIIENVQRADLNVLEEALSYKVLMEKFERTQENIAQTIGKSXSHVANXMRLLXLPDEVQSYLVSGELTAXHARAIAAAADPVALAKQIIEGGLSVRETEALARKAPNLSAGKSKGGRPPRVKDTDTQALESDLSSVLGLDVSIDHRGSTGTLTITYATLEQLDDLCNRLTRGI

In all, about 81,000 sequences were measured (“one-hybrid fitness for binding parS DNA”: median about -0.17, highest 2% from about 0.51 on). What follows is part of a selection rich in the highest values, with near analogues and random picks from the rest.

The variants in the assay derive from B1. Briefly: one-hybrid fitness for binding parS DNA (scaled: cognate 1, non-cognate 0); higher = stronger binding. Conditions: with parS DNA site. In short, it runs like this: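 Fitness here means the log change in variant-to-wild-type read ratio between plasmids sequenced before and after selection. That scale was set so cognate equals 1 and non-cognate equals 0. The selection was a bacterial one-hybrid screen of Caulobacter ParB libraries, four specificity codons randomised, in E. coli USO carrying a HIS3 reporter with the site 19 bp from the promoter, grown 48 hours at 37°C on M9-minus-histidine with 0.1 mM IPTG and 5 mM 3-AT.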
On to RTCT, for which the “one-hybrid fitness for binding parS DNA” value was 0.917.
As to RMCM, the “one-hybrid fitness for binding parS DNA” value stood at 0.362.
Consider RTCM, for which the “one-hybrid fitness for binding parS DNA” value is 0.298.
Regarding RSCT, the “one-hybrid fitness for binding parS DNA” value turned out to be 0.809.
RCCT: the “one-hybrid fitness for binding parS DNA” value is 0.913.
For RSCM, the “one-hybrid fitness for binding parS DNA” value stood at 0.347.
Turning to RDCT, the “one-hybrid fitness for binding parS DNA” value is not above 0.2.
As to RTCF, the “one-hybrid fitness for binding parS DNA” value was 0.252.
To RECT belongs not above 0.2.
For the variant RMCT, the “one-hybrid fitness for binding parS DNA” value was found to be 0.888.
Next, RMCL: not above 0.2; RPCT: not above 0.2.
To YHLN belongs not above 0.2; to EVTM, not above 0.2; to RFLI, not above 0.2.
Turning to QHYD, the “one-hybrid fitness for binding parS DNA” value is not above 0.2.
To IDQR belongs not above 0.2; to NLHV, not above 0.2.
For the variant MGRC, the “one-hybrid fitness for binding parS DNA” value is not above 0.2.
Consider RCEA, for which the “one-hybrid fitness for binding parS DNA” value was 0.515.
RAEA: the “one-hybrid fitness for binding parS DNA” value came to 0.476.
RFEA: the “one-hybrid fitness for binding parS DNA” value was found to be 0.454.
As to RQEA, the “one-hybrid fitness for binding parS DNA” value was 0.554.
Next, RREA: 0.802; RSEA: 0.476.
Turning to RPEA, the “one-hybrid fitness for binding parS DNA” value was not above 0.2.
To RLEA belongs 0.567; to TIMD, not above 0.2; to PRLC, not above 0.2.
Next, MSLL: not above 0.2.
Consider FHAL, for which the “one-hybrid fitness for binding parS DNA” value is not above 0.2.
To SRDG belongs not above 0.2; to AALF, not above 0.2.
In the case of LFAM, the “one-hybrid fitness for binding parS DNA” value was not above 0.2.
As to RTEA, the “one-hybrid fitness for binding parS DNA” value worked out at 0.58.
Take RKEA: the “one-hybrid fitness for binding parS DNA” value is 0.515.
Take RDEA: the “one-hybrid fitness for binding parS DNA” value is not above 0.2.
For RYEA, the “one-hybrid fitness for binding parS DNA” value was 0.548.
Next, RHEA: 0.512; FASM: not above 0.2; SHST: not above 0.2.
To GLPS belongs not above 0.2; to DMPT, not above 0.2; to YLIW, not above 0.2.
For the variant FRKA, the “one-hybrid fitness for binding parS DNA” value is not above 0.2.
In the case of LMTN, the “one-hybrid fitness for binding parS DNA” value is not above 0.2.
On to GIRR, for which the “one-hybrid fitness for binding parS DNA” value is not above 0.2.
Consider LALL, for which the “one-hybrid fitness for binding parS DNA” value is not above 0.2.
RSFK: the “one-hybrid fitness for binding parS DNA” value was not above 0.2.
In the case of RPFG, the “one-hybrid fitness for binding parS DNA” value was not above 0.2.
With REFG, the “one-hybrid fitness for binding parS DNA” value is not above 0.2.
For RSFG, the “one-hybrid fitness for binding parS DNA” value was 0.94.
Regarding RCFG, the “one-hybrid fitness for binding parS DNA” value was found to be 1.01.
On to RDFG, for which the “one-hybrid fitness for binding parS DNA” value was not above 0.2.
On to AKRC, for which the “one-hybrid fitness for binding parS DNA” value was not above 0.2.
For the variant QSGM, the “one-hybrid fitness for binding parS DNA” value is not above 0.2.
As for MCTL, the “one-hybrid fitness for binding parS DNA” value was not above 0.2.
To TMTY belongs not above 0.2.
On to MHDG, for which the “one-hybrid fitness for binding parS DNA” value is not above 0.2.
Take WDTK: the “one-hybrid fitness for binding parS DNA” value was not above 0.2.
RQYA: the “one-hybrid fitness for binding parS DNA” value was found to be 0.583.
Turning to PQHA, the “one-hybrid fitness for binding parS DNA” value was not above 0.2.
On to NQHA, for which the “one-hybrid fitness for binding parS DNA” value is not above 0.2.
To RQPA belongs not above 0.2; to RQVA, 0.486; to KQQA, not above 0.2.
For the variant RQQA, the “one-hybrid fitness for binding parS DNA” value was 0.548.
On to RQIA, for which the “one-hybrid fitness for binding parS DNA” value was 0.42.
For the variant NQKA, the “one-hybrid fitness for binding parS DNA” value is not above 0.2.
For RQHA, the “one-hybrid fitness for binding parS DNA” value was 0.57.
To RQKA belongs 0.701; to PQTA, not above 0.2.
As to WANF, the “one-hybrid fitness for binding parS DNA” value is not above 0.2.
On to HAGM, for which the “one-hybrid fitness for binding parS DNA” value is not above 0.2.
Next, IYPG: not above 0.2.
LMKM: the “one-hybrid fitness for binding parS DNA” value is not above 0.2.
As to TYFC, the “one-hybrid fitness for binding parS DNA” value was not above 0.2.
As to GSSM, the “one-hybrid fitness for binding parS DNA” value was not above 0.2.
Next, KQSA: not above 0.2; EQAA: not above 0.2.
In the case of DQSA, the “one-hybrid fitness for binding parS DNA” value is not above 0.2.
Turning to RQFA, the “one-hybrid fitness for binding parS DNA” value stood at 0.532.
In the case of RQRA, the “one-hybrid fitness for binding parS DNA” value was 0.632.
For the variant DQAA, the “one-hybrid fitness for binding parS DNA” value was not above 0.2.
Next, RQSA: 0.575.
Take KQRA: the “one-hybrid fitness for binding parS DNA” value is not above 0.2.
On to RQAA, for which the “one-hybrid fitness for binding parS DNA” value is 0.571.
As to DQRA, the “one-hybrid fitness for binding parS DNA” value is not above 0.2.
To FPAS belongs not above 0.2; to PFLV, not above 0.2; to ENLG, not above 0.2.
To YSQA belongs not above 0.2; to QHET, not above 0.2; to ASIT, not above 0.2.
Take GAHR: the “one-hybrid fitness for binding parS DNA” value was not above 0.2.
Take MLHS: the “one-hybrid fitness for binding parS DNA” value is not above 0.2.
As to VETL, the “one-hybrid fitness for binding parS DNA” value was not above 0.2.
Take LASY: the “one-hybrid fitness for binding parS DNA” value was not above 0.2.
As to RCTV, the “one-hybrid fitness for binding parS DNA” value was not above 0.2.
Take TKMR: the “one-hybrid fitness for binding parS DNA” value is not above 0.2.
As to CQLA, the “one-hybrid fitness for binding parS DNA” value was not above 0.2.
Regarding NQMA, the “one-hybrid fitness for binding parS DNA” value was not above 0.2.
Turning to RQLA, the “one-hybrid fitness for binding parS DNA” value was found to be 0.568.
Regarding RQWA, the “one-hybrid fitness for binding parS DNA” value came out at 0.544.
Consider PQLA, for which the “one-hybrid fitness for binding parS DNA” value was not above 0.2.
With PQMA, the “one-hybrid fitness for binding parS DNA” value is not above 0.2.
Next, RQCA: 0.558; RQMA: 0.596; TQYS: not above 0.2.
HPLV: the “one-hybrid fitness for binding parS DNA” value was not above 0.2.
On to ANIE, for which the “one-hybrid fitness for binding parS DNA” value was not above 0.2.
Take RCYW: the “one-hybrid fitness for binding parS DNA” value is 0.314.
VLKR: the “one-hybrid fitness for binding parS DNA” value is not above 0.2.
As to HEGL, the “one-hybrid fitness for binding parS DNA” value was not above 0.2.
Turning to LRKS, the “one-hybrid fitness for binding parS DNA” value was not above 0.2.
As for CVSN, the “one-hybrid fitness for binding parS DNA” value is not above 0.2.
On to RQGA, for which the “one-hybrid fitness for binding parS DNA” value amounted to 0.563.
To CQGA belongs not above 0.2; to TVTV, not above 0.2.
Consider NTDT, for which the “one-hybrid fitness for binding parS DNA” value is not above 0.2.
Next, RTDR: not above 0.2.
Take RTDT: the “one-hybrid fitness for binding parS DNA” value worked out at 0.802.
On to RTNE, for which the “one-hybrid fitness for binding parS DNA” value is not above 0.2.
In the case of RTNR, the “one-hybrid fitness for binding parS DNA” value is not above 0.2.
Next, RTNT: 0.86.
Regarding MPRE, the “one-hybrid fitness for binding parS DNA” value was not above 0.2.
Consider IDTG, for which the “one-hybrid fitness for binding parS DNA” value is not above 0.2.
Next, PPTT: not above 0.2; RHPH: not above 0.2; PTAI: not above 0.2.
As for NAWA, the “one-hybrid fitness for binding parS DNA” value is not above 0.2.
RPWA: the “one-hybrid fitness for binding parS DNA” value is not above 0.2.
To DLWA belongs not above 0.2; to RWWA, 0.254.
Next, RMWA: 0.634; RLWA: 0.648.
Next, RAWA: 0.598; RCWA: 0.68; PWGP: not above 0.2.
Turning to CSAK, the “one-hybrid fitness for binding parS DNA” value is not above 0.2.
Next, HTAP: not above 0.2.
Turning to VEFT, the “one-hybrid fitness for binding parS DNA” value was not above 0.2.
As for QGNA, the “one-hybrid fitness for binding parS DNA” value is not above 0.2.
Consider YNSE, for which the “one-hybrid fitness for binding parS DNA” value was not above 0.2.
QDDR: the “one-hybrid fitness for binding parS DNA” value was not above 0.2.
To TNQC belongs not above 0.2.
As to APGM, the “one-hybrid fitness for binding parS DNA” value is not above 0.2.
With QNSI, the “one-hybrid fitness for binding parS DNA” value is not above 0.2.
For the variant NRWA, the “one-hybrid fitness for binding parS DNA” value was not above 0.2.
Turning to RRWA, the “one-hybrid fitness for binding parS DNA” value was 0.834.
As for RFWA, the “one-hybrid fitness for binding parS DNA” value came to 0.481.
For the variant RGWA, the “one-hybrid fitness for binding parS DNA” value amounted to 0.282.
Take RSWA: the “one-hybrid fitness for binding parS DNA” value amounted to 0.546.
Next, RHWA: 0.486.
On to RTWA, for which the “one-hybrid fitness for binding parS DNA” value worked out at 0.626.
Regarding RKWA, the “one-hybrid fitness for binding parS DNA” value came to 0.58.
As to WTTC, the “one-hybrid fitness for binding parS DNA” value is not above 0.2.
With NRTE, the “one-hybrid fitness for binding parS DNA” value was not above 0.2.

The values are drawn from a collection of fitness landscapes (doi:10.1016/j.celrep.2020.107928).
